{
  "source": "PubChem BioAssay (NCATS)",
  "note": "Active and inactive are the calls of the source. Where a call stands in place of a potency, no number is given. The call rests on the fitted dose curve; in most records, active means well fitted activation curve with a large enough effect; inconclusive means small, poorly fitted or top-dose-only effect; inactive means flat fitted curve, though single readings scatter.",
  "data": [
    {"test": "Cellular Toxicity (caspase-3) HepG2 (AID 654);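 further: cells exposed to compound for 16 hours before reading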", "settings": "HepG2 caspase-3 activation, luminescence; series mostly up to 92.2 µM", "source_text": "NIH Chemical Genomics Center [NCGC]\nNIH Molecular Libraries Screening Centers Network [MLSCN]\nNational Institutes of Environmental Health Sciences [NIEHS]\nNational Toxicology Program [NTP]\nWe have developed a 1536-well cell-based assay for quantitative high throughput screening (qHTS) against a number of cell lines to determine in vitro caspase 3/7 of small molecules. This particular assay uses the HepG2 cell line which is derived from human hepatocellular carcinoma.\nNCGC Assay Protocol Summary:\nThe Caspase-Glo 3/7 assay (Promega) is a homogeneous method to measure caspase-3 and caspase-7 activities in cultured cells. The quantitation of caspase 3/7 activity is based on the cleavage of a peptide-aminoluciferin substrate. After caspase cleaves the substrate the free aminoluciferin is liberated and serves as the substrate of luciferase, which generates the light. The luminescent signal is proportional to amount of caspase 3/7 activity present.\nUsing the Caspase-Glo 3/7 assay, the amount of caspase 3/7 activity was measured in the HepG2 cell line with complete culture medium following compound treatment for 16 hours. The assay was performed in opaque white 1536-well plates. In the screen, tamoxifen and doxorubicin were used as positive controls. Library compounds were measured for their ability to cause the activation of caspase 3/7 in the cell line, as reflected by an increase in luminescence signal, in a concentration-dependent manner. Data were normalized to the controls for basal activity (DMSO only) and 100% stimulation (100 uM tamoxifen). AC50 values were determined from concentration-response data modeled with the standard Hill equation.\nqHTS protocol for caspase 3/7 assay in HepG2 cells\n[Step] [Parameter] [Value] [Description]\n1. Reagent; 5 uL; 1500 HepG2 cells/well\n2. Time; 5 hr; 37 °C incubation\n4. Controls; 23 nL; Tamoxifen 0.23 uM to 100 uM & Doxorubicin 7.0 pM to 100 uM\n5. Time; 16 hr; 37 °C incubation\n6. Reagent; 5 uL; Caspase-Glo 3/7 reagent\n7. Time; 20 min; Room Temperature\n8. Detection; Luminescence; Viewlux plate reader\nKeywords: caspase 3/7, apoptosis, HepG2 cell line, luminescence, NTPHTS, NTPHTS_NCGC, NIEHS, EPA, DSSTox, MLSMR, MLSCN, NIH Roadmap, qHTS, NCGC", "values": [
      {"smiles": "O=C1OC(=O)c2cc([N+](=O)[O-])ccc21", "Potency": "inactive"},
      {"smiles": "Cc1cccc(C)c1O", "Potency": "inactive"},
      {"smiles": "Nc1cc([N+](=O)[O-])ccc1C(=O)O", "Potency": "inactive"},
      {"smiles": "CC(=O)OC(C)C", "Potency": "inactive"},
      {"smiles": "Cc1ccc(C)cc1", "Potency": "inactive"},
      {"smiles": "CCCCCNCCCCC", "Potency": "inactive"},
      {"smiles": "c1ccc2c(c1)Oc1ccccc1S2", "Potency": "inactive"},
      {"smiles": "O=[N+]([O-])c1cc(C(F)(F)F)ccc1Cl", "Potency": "inactive"},
      {"smiles": "COC(=O)CCC(=O)OC", "Potency": "inactive"},
      {"smiles": "Cc1ccc(C#N)cc1", "Potency": "inactive"},
      {"smiles": "C=C(C)C(=O)OCC(C)C", "Potency": "inactive"},
      {"smiles": "C=C(C)C(=O)OC", "Potency": "inactive"},
      {"smiles": "O=C1C=CCCC1", "Potency": "inactive"},
      {"smiles": "CCCCCCCN", "Potency": "inactive"},
      {"smiles": "COc1ccc(N=[N+]([O-])c2ccc(OC)cc2)cc1", "Potency": "inactive"},
      {"smiles": "OC1CCCC1", "Potency": "inactive"},
      {"smiles": "O=[N+]([O-])c1ccc(CCO)cc1", "Potency": "inactive"},
      {"smiles": "C=C(C)OC(C)=O", "Potency": "inactive"},
      {"smiles": "NC(=O)c1cccc([N+](=O)[O-])c1", "Potency": "inactive"},
      {"smiles": "Cc1cc(C2(c3cc(C)c(O)cc3C)OS(=O)(=O)c3ccccc32)c(C)cc1O", "Potency": "inactive"},
      {"smiles": "ClC/C=C/CCl", "Potency": "inactive"},
      {"smiles": "Cc1ccc2oc(=O)ccc2c1", "Potency": "inactive"},
      {"smiles": "CCCOCC(C)OCC(C)O", "note": "(stereo not given)", "Potency": "inactive"},
      {"smiles": "CC(C)(O)CCC(C)(C)O", "Potency": "inactive"},
      {"smiles": "Cc1cccc(C)c1[N+](=O)[O-]", "Potency": "inactive"},
      {"smiles": "Cc1cccc2sc(N)nc12", "Potency": "inactive"},
      {"smiles": "CC(C)Nc1ccccc1", "Potency": "inactive"},
      {"smiles": "CCOCCOCC", "Potency": "inactive"},
      {"smiles": "Cc1cc(C)c(N)cc1C", "Potency": "inactive"},
      {"smiles": "C=Cc1ccc(C=C)cc1", "Potency": "inactive"},
      {"smiles": "CC(N)CN", "note": "(stereo not given)", "Potency": "inactive"},
      {"smiles": "CN(C)c1cccc(O)c1", "Potency": "inactive"},
      {"smiles": "CNc1ccc([N+](=O)[O-])cc1", "Potency": "inactive"},
      {"smiles": "O=[N+]([O-])c1ccc(Cl)cc1Cl", "Potency": "inactive"},
      {"smiles": "CCOc1cccc(N)c1", "Potency": "inactive"},
      {"smiles": "Nc1ccccc1S(=O)(=O)O", "Potency": "inactive"},
      {"smiles": "CNC(=O)c1ccccc1", "Potency": "inactive"},
      {"smiles": "CC(=O)Nc1ccc(C)cc1", "Potency": "inactive"},
      {"smiles": "CCC1CO1", "note": "(stereo not given)", "Potency": "inactive"},
      {"smiles": "Clc1ccc(Cl)c(Cl)c1Cl", "Potency": "inactive"}
    ]}
  ]
}
